Screening results (PubChem BioAssay)
BAZ2B inh: inhibitors of human BAZ2B bromodomain; AlphaScreen BAZ2B-H3K14Ac peptide displacement; actives 4.4% (n = 360,000); AID 504333; Q9UIF8; Potency, µM (titrated, usually from 114 µM), for the others: at the top dose activity change, negative = inhibition, usual class: inhibitors; also: % is scaled to controls: 0 for no effect and ±100 for the full control effect; nearly all actives have a fitted effect of over 60% in size
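Complex of BAZ2B and biotin-H3K14Ac (50 nM apiece) forms over 30 min at RT, then faces library compounds up to 110 uM for another 30 min; AlphaScreen beads added, 20 min dark incubation, luminescence read.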
HP1b binding inh: HP1-beta chromodomain-methylated histone interaction inhibition; Potency, µM (top dose mostly 114 µM), for the others: at the top dose activity change, negative = inhibition, hits mostly inhibitors; AlphaScreen HP1-beta / biotin-H3K9me3 peptide binding; AID 540317; actives 0.56% (n = 390,000); also: nearly all actives have a fitted effect of over 70% in size
Target sequence (P83916 whole entry, looked up): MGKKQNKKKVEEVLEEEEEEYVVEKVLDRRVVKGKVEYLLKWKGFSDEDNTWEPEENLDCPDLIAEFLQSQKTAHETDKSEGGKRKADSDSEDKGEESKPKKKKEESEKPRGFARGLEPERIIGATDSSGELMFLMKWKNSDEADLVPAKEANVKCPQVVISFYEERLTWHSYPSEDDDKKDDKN
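Compound inhibition of the preformed complex between 50 nM HP1-beta and 50 nM biotinylated H3K9me3 peptide was read by AlphaScreen. Buffer was PBS pH 7.4 with 0.01% Tween-20. Incubations ran 30 min at room temperature, with 10 ug/mL donor/acceptor beads.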
JMJD2A Tudor: JMJD2A Tudor domain (human) inhibition; AlphaScreen JMJD2A-Tudor / H3K4me3 peptide binding; Potency, µM (doses to about 114 µM), for inactives: at the highest dose activity change, negative = inhibition, actives largely listed as inhibitors; actives 4.4% (n = 390,000); O75164; also: % is scaled to controls: 0 for no effect and ±100 for the full control effect; nearly all actives have a fitted effect of over 50% in size
G9a block: G9a (human) methyltransferase inhibition. actives 8.8% (n = 350,000). G9a H3K9 monomethylation, AlphaScreen, 2 h. Potency, µM (highest dose often 102 µM), for inactives: at the top dose activity, negative = inhibition, hits mostly inhibitors. Q96KQ7; also: % is scaled to controls: 0 for no effect and ±100 for the full control effect; nearly all actives have a fitted effect of over 75% in size
Target sequence (Q96KQ7 913-1193 limits assumed): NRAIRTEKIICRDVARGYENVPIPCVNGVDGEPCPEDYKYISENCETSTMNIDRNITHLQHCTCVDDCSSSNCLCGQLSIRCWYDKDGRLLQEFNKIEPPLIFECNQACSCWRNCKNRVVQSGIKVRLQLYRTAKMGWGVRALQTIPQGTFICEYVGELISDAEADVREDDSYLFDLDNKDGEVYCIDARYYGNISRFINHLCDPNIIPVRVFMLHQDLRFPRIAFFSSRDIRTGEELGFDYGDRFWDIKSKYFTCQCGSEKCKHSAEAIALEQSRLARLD
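Step 1: enzyme (final 20 nM) with compound, 15 min RT. Step 2: substrate peptide 500 nM and SAM 20 uM, 2 h RT. Step 3: anti-H3K9me1 antibody and AlphaScreen beads, 10 min, then plate read.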
L3MBTL1 inh: blocks human L3MBTL1 | Q9Y468 | AlphaScreen L3MBTL1–H3K9me1 peptide binding | Potency, µM (top dose mostly 57.1 µM), for the others: at the highest dose activity, negative = inhibition, usual class: inhibitors | actives 0.66% (n = 230,000) | AID 485360; also: % is scaled to controls: 0 for no effect and ±100 for the full control effect; nearly all actives have a fitted effect of over 60% in size
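L3MBTL1 (50 nM) pre-complexed 30 min with biotinylated H3(1-15)K9me1 peptide (75 nM), then compounds added for 30 min at room temperature; AlphaScreen streptavidin donor/nickel chelate acceptor beads (10 ug/mL final) read after 30 min dark incubation.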
Sfp inh: Sfp phosphopantetheinyl transferase inhibition | Biochemical Sfp PPTase activity, qHTS | actives 3.5% (n = 310,000) | Potency, µM, for the others: largest response in the series, negative = inhibition, hits mostly inhibitors;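 also: the enzyme is Sfp with the accession as filed and its product quenches rhodamine fluorescence; 0% = enzyme reaction without inhibitor and -100% = no enzyme wells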
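Buffer: 50 mM Hepes-Na pH 7.6, 10 mM MgCl2, 0.01% Nonidet P-40, 0.01% BSA. Enzyme 15 nM, pre-exposed to compound 15 min; substrates then added and fluorescence change tracked over 30 min.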
* = called active by the depositor; u = inconclusive; x = no result shown; [ ] = another dose, or the depositor's remark. Hits are enriched below; roughly 12% of the tested compounds scored in any of these assays. Calls follow the shape of the dose curve; as a rule, active = well fitted curve in the direction sought with a large enough effect; inconclusive = small, poorly fitted or top-dose-only effect, or another doubt; inactive = no such curve, though single readings can be large; an effect the other way counts as inactive or inconclusive. Potency is read from the fitted curve at half-maximal effect.

SMILES | BAZ2B inh | HP1b binding inh | JMJD2A Tudor | G9a block | L3MBTL1 inh | Sfp inh
Cc1ccc(NC(=O)CSc2nc(=O)cc(N)n2-c2ccccc2)cc1 | -2.8% | 35.8% | 2.4% | 1.9%[59 µM] | x | 11.4%
Cc1ccc2c(c1)NC(=O)C(CC(=O)NCc1ccc(F)cc1)O2 (stereo not given) | -24.6% | 30.8% | -2.1% | 50.1µM* | x | -11.3%
N#Cc1c(-n2cccc2)cccc1-n1cccc1 | 50.1µM* | -35.1% | u | u | -11.5% | 15.1%
COc1ccc2c(c1)C(c1ccc(C)cc1)CC(=O)O2 (stereo not given) | x | x | x | 21.1% | x | 12.0%
COCCN(C(=O)CSc1nnc(-c2ccccc2C)n1C)c1c(N)n(Cc2ccccc2)c(=O)[nH]c1=O | -11.8% | 1.0% | -18.5% | 8.91µM* | x | 5.8%
Cc1ccc(Sc2c(C)nn(-c3ccccc3)c2OC(=O)CC(C)C)cc1 | 7.5% | 76.7% | 15.7% | 8.91µM* | x | x
O=C(O)c1n[nH]c2c1CC(C1CCCCC1)CC2 (stereo not given) | 70.8µM* | 52.1% | -14.6% | 0.9%[2.33 µM] | -9.6% | x
O=C(NN1CCOCC1)c1ccc(Cl)c([N+](=O)[O-])c1 | -2.0% | 41.1% | -2.1% | x | x | -1.7%
O=C(Nc1ccccc1C(=O)N1CCCC1)c1ccc(Cl)cc1Cl | -7.9% | 12.0% | -14.8% | 6.1% | x | 6.6%
O=S(=O)(O)c1cc(I)c(O)c2ncccc12 | x | x | x | u | x | 2.51µM*
COc1cc(C)c(CN2CCN(C(C)C(=O)NC(C)c3ccccc3)CC2)cc1OC (stereo not given) | -3.0% | -3.0% | -5.6% | -43.8% | x | -7.8%
CCNC(=O)CCS(=O)(=O)c1ccc2ccccc2c1 | -3.7% | 19.0% | -3.0% | 7.08µM* | -5.6% | u
O=C(O)c1cccc(Nc2c3ccccc3nc3ccccc23)c1 | 20.6% | 20.6% | -14.3% | x | 57.1% | 1.6%
CCN(CC)S(=O)(=O)c1ccc(N/N=C/c2ccc(O)cc2O)nc1 | 25.1µM* | 36.7% | -28.4% | 17.5%[59 µM] | u | -11.2%
COc1ccc(-c2nnc(C3CCN(S(=O)(=O)c4ccc(C)c(C)c4)CC3)o2)cc1 | -9.5% | 33.6% | -14.2% | -11.5%[59 µM] | x | x
COc1cc(C2CC(=O)Oc3c(C(CCN4CCCC(C)C4)c4ccc(N(C)C)cc4)c(OC)cc(OC)c32)cc(OC)c1OC (stereo not given) | 35.5µM* | u | 39.8µM* | u | x | -18.3%
Cc1ccc2cccc(NC(=O)c3ccc(-c4cc(Cl)ccc4Cl)o3)c2n1 | -13.9% | 14.3% | -7.1% | -8.7%[59 µM] | x | x
CCCS(=O)(=O)c1nc(S(=O)(=O)c2ccc(C)cc2)c(N2CC(C)OC(C)C2)s1 (stereo not given) | -3.3% | 53.3% | -3.4% | 50.1µM* | x | 2.7%
CCCCCCC(=O)N1C/C=C\C(c2ccc(OC)cc2)N(Cc2ccc(F)cc2)C(=O)C1Cc1ccccc1 (stereo not given) | x | 18.8% | -29.7% | x | x | -9.6%
O=c1cc(CO)occ1O | x | x | x | x | x | -11.8%
CCO/C(C)=N/n1c2nc3ccccc3nc2c2c(=O)n(Cc3ccccc3Cl)c(C)nc21 | 12.9% | -14.3% | -19.1%[11.4 µM] | 36.7% | 2.2% | -5.2%
Cc1ccc(-n2c(C)cc3c2CC(C)(C)CC3=O)cc1C | u | -27.6% | 56.2µM* | u | x | 9.5%
Cc1ccc(-c2csc3ncnc(Nc4ccc(N5CCOCC5)cc4)c23)cc1 | 44.7µM* | u | -35.1%[11.4 µM] | u | -8.4% | u
CCN(CC)S(=O)(=O)c1cccc(C(=O)Nc2ccc(S(=O)(=O)NC3=NCCCCC3)cc2)c1 | 0.9% | 3.4% | -17.2% | 15.8µM* | -5.3% | x
Cc1ccc(C(=O)NC(=S)NNC(=O)COc2ccc([N+](=O)[O-])cc2)cc1 | 3.3% | -18.8% | 25.1µM* | 3.55µM* | x | 70.8µM*
CC(C)(C)c1ccc(C(=O)N2CCN(C(=O)c3ccco3)CC2)cc1 | -13.1% | 25.4% | -12.5% | 32.7% | x | 12.9%
O=C(O)CCn1nnc(-c2cccs2)n1 | 79.4µM* | 17.1% | -13.4% | u | -9.0% | -11.3%
Cc1ccc(C(=O)O/N=C(\N)c2ccccn2)c(Cl)c1 | 6.5% | 37.4% | 8.2% | x | -0.5% | 14.2%
